Source: publication PMC7819943, “Rice protein-binding microarrays: a tool to detect cis-acting elements near promoter regions in rice”
Whole data set: some 68,000 sequences, median “fluorescence intensity (a.u.)” near 9,100, cut for the highest 2% near 16,000. Only a selection was taken, and the highest values are over-represented in it overall.

These sequences were tested against OsWRKY34 (Oryza sativa, UniProt Q0JBA9 1-250) (assay: protein-binding microarray (RPBM); PBS, 2% BSA, 51.3 ng/ul salmon testes DNA, 50 uM zinc acetate, 200 nM TF, 25 C, 1 h; high values mean tight binding). Settings: protein: recombinant; tags: N-terminal polyhistidine and DsRed monomer fusion (pET32a); label: CyDye5-dUTP incorporated in the synthesized complementary strand; 3' TTTTT single-stranded linker to array surface; dsDNA, one strand shown.
Procedure, shortened: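 The binding signal is fluorescence intensity per array feature (arbitrary units). Readings came from an Axon 4000B scanner after a washed, 2% BSA-blocked, double-stranded custom Agilent array had been incubated for 1 h at 25 °C with 200 nM protein and 50 µM zinc acetate. The protein was a Ni–NTA-purified transcription factor fused N-terminally to polyhistidine and DsRed, expressed in E. coli BL21-CodonPlus.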

Sequence of OsWRKY34 (Q0JBA9 entry or part of it): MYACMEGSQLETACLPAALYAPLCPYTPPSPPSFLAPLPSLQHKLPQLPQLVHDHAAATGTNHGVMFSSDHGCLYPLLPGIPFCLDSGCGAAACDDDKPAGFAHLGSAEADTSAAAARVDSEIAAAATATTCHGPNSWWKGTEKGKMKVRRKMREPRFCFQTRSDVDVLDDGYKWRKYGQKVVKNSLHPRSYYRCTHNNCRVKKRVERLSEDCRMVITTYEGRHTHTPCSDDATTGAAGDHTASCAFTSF

Sequence | binding signal
TCAGTAGCATTTCCGGGTCCCATCTATATGGACTAATTTTCGGAGTCACCTAGTGCAG | 9100 fluorescence intensity (a.u.)
GTGGGTGTTTGCGAGCTTTTGTTCGTATGCTTTTTTACTTCGGAGTCACCTAGTGCAG | 9960 fluorescence intensity (a.u.)
ACCTCTGTTTTTAATAGATGACGTGTCGTTGACTTTTTATCGGAGTCACCTAGTGCAG | 13300 fluorescence intensity (a.u.)
CCTAAATGGTTTTGCTTGGACACTTCTGGTTACCTTGCATCGGAGTCACCTAGTGCAG | 11900 fluorescence intensity (a.u.)
GGGTGGAGGAGGTGGGGAGGCCGGCGAGACTCATGTGCGGCGGAGTCACCTAGTGCAG | 13100 fluorescence intensity (a.u.)
ATCTGTCAGTGCCACATCACCACCACACAACCGCAAAGAACGGAGTCACCTAGTGCAG | 9250 fluorescence intensity (a.u.)
CACGTCGCCTCGTTTCTTGCCTCGCCGCTCGTCACTCGGCCGGAGTCACCTAGTGCAG | 9810 fluorescence intensity (a.u.)
CCGTATTTTAATGTATATGACACCGTTGACTTTTTGACCACGGAGTCACCTAGTGCAG | 40800 fluorescence intensity (a.u.)
TGCACTGGGCTCCCATCTGAATGTCCTTATGCCAACCTCCCGGAGTCACCTAGTGCAG | 8520 fluorescence intensity (a.u.)
GTTGACTTTTTTTCACATGTTTGACCATTCATCTTATTCACGGAGTCACCTAGTGCAG | 13400 fluorescence intensity (a.u.)
CACCGTTAACTTTTTATTACGTATTTGACCATTTGTCTTACGGAGTCACCTAGTGCAG | 10200 fluorescence intensity (a.u.)
CTCCTCATCCATCCACCACACCACTTGCCTCCAAACAAAACGGAGTCACCTAGTGCAG | 9340 fluorescence intensity (a.u.)
TTGACCAACGTTTAACCATTCGTTTCATTTAATTTTTTTTCGGAGTCACCTAGTGCAG | 10800 fluorescence intensity (a.u.)
GGTTCTTCTGAGCGGGGCCGGGGCGGGGCGGCAGCTGGGGCGGAGTCACCTAGTGCAG | 30000 fluorescence intensity (a.u.)
TGGATGGTACTCCCTCCTCTAAATGTTTGACGCCGTTGACCGGAGTCACCTAGTGCAG | 14400 fluorescence intensity (a.u.)
GTTGGTGTCCATCCGTTTCCGAGCCATTTTCATCCCTAATCGGAGTCACCTAGTGCAG | 11600 fluorescence intensity (a.u.)
AATGTGACCAAGCCAACTTAACTTATTATACTTCTTAGTTCGGAGTCACCTAGTGCAG | 8680 fluorescence intensity (a.u.)
AACAAAAGCACCCCTGTCCGATCCTATATTTGTTGCAGTTCGGAGTCACCTAGTGCAG | 9240 fluorescence intensity (a.u.)
ATGCTCCTACTTTCCTTTGCTGTATATATTACTCCATTTGCGGAGTCACCTAGTGCAG | 8260 fluorescence intensity (a.u.)
GTGTGTAGTGGTGTTTGTGCGCGGCCTCTAATATCATGTACGGAGTCACCTAGTGCAG | 11600 fluorescence intensity (a.u.)
TGGGTGGGGATGAAGTGTGGAAGTGGCATATCTTTATCCACGGAGTCACCTAGTGCAG | 8320 fluorescence intensity (a.u.)

Sequence | binding signal
GAGCTTCCTATCGCGCCGCCGCGTGCGTACGTGTTTGATCCGGAGTCACCTAGTGCAG | 11000 fluorescence intensity (a.u.)
CTACCGCATCCCCTCCCTCTCTCGGCGAGCCGAATCCATGCGGAGTCACCTAGTGCAG | 8270 fluorescence intensity (a.u.)
CACCGTGTCGCTCTCTCTCGTCGTCTCCGCCTCCGGCTTCCGGAGTCACCTAGTGCAG | 19600 fluorescence intensity (a.u.)
CGCCTCCGCCTCCGTCGACTCCGCGCCTCCGCCGCCACCCCGGAGTCACCTAGTGCAG | 15100 fluorescence intensity (a.u.)
TACTATTTTTTCTCGTATTCATTATTTTGTGCATTATTTTCGGAGTCACCTAGTGCAG | 17200 fluorescence intensity (a.u.)
TTTGGTCAAAGTCAAACTGCTTCTAGTTTGACTAAATTTACGGAGTCACCTAGTGCAG | 17800 fluorescence intensity (a.u.)
TCGTGCGTGCGTGAGGGAGGTCGTGGTGGTGGTGGTGGTGCGGAGTCACCTAGTGCAG | 9020 fluorescence intensity (a.u.)
CGTTGACTCCATCTCTTTAACATATTTTAGGAGCATGCTTCGGAGTCACCTAGTGCAG | 8610 fluorescence intensity (a.u.)
TTTTTGTGTGTGTGCTGTGTTCTTGGGTTTCTTGGCAATGCGGAGTCACCTAGTGCAG | 8650 fluorescence intensity (a.u.)
GTACTACTCCAAATCGTGTTCCACATTTCTATTTTGCACACGGAGTCACCTAGTGCAG | 10200 fluorescence intensity (a.u.)
CGAAATGGGAGGCGGGGTTTAGGGTTTCCGGCGGGGAGGGCGGAGTCACCTAGTGCAG | 25200 fluorescence intensity (a.u.)
CAGTTTTTGAGGTAGAAGGGTATCATTGTAATTTTGCATCCGGAGTCACCTAGTGCAG | 8850 fluorescence intensity (a.u.)
TCATTTTGACTTTTTTTAGTCAAACTCTTTTAATTTTAATCGGAGTCACCTAGTGCAG | 19600 fluorescence intensity (a.u.)
AAAATGTTGTTTTTTTCTTCACTTTTGTTTTCCTTTTTTTCGGAGTCACCTAGTGCAG | 9300 fluorescence intensity (a.u.)
TTTTGTCTCTTTCTGCTGCTGGAGTAGTATTGTTCATTTACGGAGTCACCTAGTGCAG | 9050 fluorescence intensity (a.u.)
TGCGTGTTGTGTGTGTGGGTGATCTTTGGCGCGCCTCGTCCGGAGTCACCTAGTGCAG | 8120 fluorescence intensity (a.u.)
CATTGTTCCTCACAGGATCAGGGGTGGAGAGTGAAGAGAGCGGAGTCACCTAGTGCAG | 8070 fluorescence intensity (a.u.)
AGATTCGTGTAGACCCATTGTCTGGCAGCGGCGATCGTCCCGGAGTCACCTAGTGCAG | 8040 fluorescence intensity (a.u.)
CCGCCGCCATCAAGTCCGCCATCATGACCACCGGTGAGAACGGAGTCACCTAGTGCAG | 8490 fluorescence intensity (a.u.)
GTGGACTTTTTTCCTTCTCCTTTTCCTTTGTGTTGTTTCGCGGAGTCACCTAGTGCAG | 8860 fluorescence intensity (a.u.)
TTCCTGCTCTGTCCGTGCTCGACTCAATTCATTGTCAACCCGGAGTCACCTAGTGCAG | 8690 fluorescence intensity (a.u.)
